Data published in PubChem BioAssay AID1347426 (Functional Genomics Laboratory (NCATS/FGL), 2020).
The whole screen tested about 31,000 sequences, of which about 1,400 (4.5%) were called active.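 How the source made its calls: active means median seed-adjusted z-score above 1 or below -1; inactive means the rest.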 Many of the other results were omitted from the sample, so actives are more common in it than they were.

test: Novel Modifiers of Survival Motor Neuron (SMN) Protein: Gene Identification via Genome-wide siRNA Screen; details: HEK293T SMN2-luciferase reporter, siRNA knockdown, 72 h; actives lie on both sides;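 further: luminescence tracks full-length SMN protein made from the SMN2 reporter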
Procedure, shortened: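 Each of three siRNAs per gene is reverse-transfected (1 pmol) into reporter HEK293T cells whose luciferase output tracks SMN protein level. After 72 h culture, ONE-Glo luminescence is control-normalized, log10-transformed and MAD-standardized; Common Seed Analysis deprioritizes seed-driven hits.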

Row | Sequence | median seed-adjusted z-score
1 | GCUGUUACCUCGACGAGUATT against TSC2 | 1.11 (active)
2 | GGUGAGAUGUGGUCUAUAUTT against HES7 | -0.286 (inactive)
3 | GGGUCACACUAUUUCGUGUTT against ARIH1 | -0.443 (inactive)
4 | GGAGGAUCAAUUUAUCAGATT against VDAC2 | 0.648 (inactive)
5 | GGGCGAUUCCUGUCUAAGATT against PUM1 | 0.109 (inactive)
6 | GGGUCUUCGUCAUGCUCUATT against GPR142 | -0.0636 (inactive)
7 | GCAAGACCAUCAACAAGAUTT against CHRNE | 0.349 (inactive)
8 | GAAGCAUGAUGGACAGGAUTT against ISOC1 | 0.104 (inactive)
9 | AGUCUGUUGGUGCACAAAATT against MDM2 | 0.258 (inactive)
10 | GGAGAGAGCUCUCACAUCUTT against PPT1 | 0.727 (inactive)
11 | AGAUUAAGAUGUUCUACGATT against ADI1 | 0.0593 (inactive)
12 | GGAAAGAGAACGAAUCGAATT against PPM1D | -0.66 (inactive)
13 | CCACUGGGCUAAUUCUACATT against ALPPL2 | 0.331 (inactive)
14 | UCGAGGAAAUGAUCCGGGATT against GALE | -0.153 (inactive)
15 | CCUUUAUGCCUGAUCCUCATT against SULT1C3 | -0.731 (inactive)
16 | GUUUUUGUCCUAGCCCAUATT against OTUD7A | -0.53 (inactive)
17 | GGACUGUCAAUCUUAGAUATT against GRK4 | -0.267 (inactive)
18 | GGCACAAUUUCAACUCCAUTT against GPR35 | -1.46 (active)
19 | CAUCUACUGUCAUUAACCATT against ITIH5 | -0.289 (inactive)
20 | CGGCCCUCCUCUGAAAAGATT against POU4F2 | 1.46 (active)
21 | CUGUUGAAAUGUAAAACGATT against VNN1 | 0.549 (inactive)
22 | CUAUGGUAAUGUUUGCUUUTT against ZXDB | 0.186 (inactive)

Row | Sequence | median seed-adjusted z-score
23 | CCCUGGACGCUGAUGAGUUTT against CAPS | -1.25 (active)
24 | CACCUGAAGUAAAUCGGAUTT against SF3B14 | -1.26 (active)
25 | CAUUCGGAGAAGUCGCAAATT against DDX59 | -0.859 (inactive)
26 | GGUUCAUGACAGACAAGAATT against SHMT1 | 0.179 (inactive)
27 | GUAUGGUCGGUUUACAAUATT against YES1 | -0.508 (inactive)
28 | AGGUCUCAGAUGAAGCGGUTT against PPM1B | 0 (inactive)
29 | AAGUCUCAUUCGUGGUUGATT against ST6GALNAC6 | 0.367 (inactive)
30 | CAGUAUACCAUCUAACAGATT against CNTN1 | -0.796 (inactive)
31 | GGAGCGAAAUGUUCAGGUUTT against PSPH | -0.518 (inactive)
32 | GCUUAUUAGCCUCCAAUUUTT against ZSCAN5A | 0.31 (inactive)
33 | GCUGAGGAGUCAGUGCAUGTT against TNFRSF18 | 0.154 (inactive)
34 | ACAUGCAGCUGGUAAGGAUTT against MFSD4 | -1.89 (active)
35 | GAAUCUAUGAGCUUCGAAATT against PSMB5 | -1.37 (active)
36 | CAGGCUACAGUGAACAGAATT against GNL1 | 0.154 (inactive)
37 | GAGAAGAUCUGGAACUCAUTT against CRAT | -1.42 (active)
38 | GUUCCUACGUGUACAACGATT against DNASE1L1 | 0.542 (inactive)
39 | GGAUUAAAGUGUGAAGACUTT against PRKCD | -0.236 (inactive)
40 | AGUUCUACAUGCCGGAUGATT against GGTLC1 | -0.298 (inactive)
41 | GCAAGUCGUCUAUUCAGAATT against RRAGD | 0.313 (inactive)
42 | CUCCUAUAAGAAAUCAAUATT against FLVCR1 | 0.197 (inactive)
43 | CGAGGUGACUGGUACAAGATT against NDUFV1 | -0.653 (inactive)
44 | CAAAGUCCAUGGAGUCUUUTT against RASA4 | -1.11 (active)

Row | Sequence | median seed-adjusted z-score
45 | CCUCCGUCCUGUUUAGGAATT against LCN2 | 0.123 (inactive)
46 | CGCUUUUCGUUGUAAAUAUTT against NKX2-2 | -0.0805 (inactive)
47 | GGGCAUCGCUAAACCCAAATT against LIF | 0.273 (inactive)
48 | CGUGGGUAAUGAUGCGGAATT against TOM1 | 0.774 (inactive)
49 | CGAGCUACACUGUCCACUUTT against CSGLCA-T | 0.146 (inactive)
50 | GGAUGAUUAUGCUAAUCUATT against GGPS1 | -0.372 (inactive)
51 | GGCUUUUGAGCAUCCCAAUTT against CDK4 | 0.346 (inactive)
52 | GGCUAUAGGGUGUAUAUUUTT against CDK8 | -1.47 (active)
53 | CGACCCUUGAAGUUCAAUATT against EFTUD2 | -1.25 (active)
54 | GGGUCCAACAUUCCGAAUATT against CHD1 | -1.03 (active)
55 | ACAUCUAUUUGUGACCUUATT against NHLH2 | 0 (inactive)
56 | CCAUCUCAGGAGUUAGCUATT against ZNF281 | 1.19 (active)
57 | UCCCAGCACUUAUAGCCUATT against ANKRA2 | 1.26 (active)
58 | GCACUGGACCAAUACAAGUTT against GPR84 | 0.285 (inactive)
59 | GAGCGACUUUGAUCACCAUTT against PANK2 | 0.121 (inactive)
60 | GGCAAAAAGCUGACUGAGATT against GPD1 | 0.558 (inactive)
61 | GGAUACAAAGCACAUAACATT against UBE2D4 | 0.232 (inactive)
62 | CAACUGUUCCUGUAUUGAATT against SLCO4C1 | -0.116 (inactive)
63 | CGGUGGUGAAUGAAAGUCATT against FKBP14 | -0.455 (inactive)
64 | UGAUAUCGGCUACGUCAAATT against NAGK | 0.446 (inactive)
65 | GGAUCAUUCUCAACGGGAUTT against KCNV2 | -1.13 (active)
66 | CAACGGCUCUUAGACCACATT against SPRY4 | -1.23 (active)

Row | Sequence | median seed-adjusted z-score
67 | GGGUGGGUUACAUAGCACATT against CLDN19 | 0 (inactive)
68 | GGAUCGAUUCUGAAUAUGATT against PAPSS1 | -0.648 (inactive)
69 | GAUCCGAGAUCAACACCUUTT against PIK3R3 | -1.88 (active)
70 | ACAAUACCCUCAGACUGAATT against NMUR1 | -0.265 (inactive)
71 | CAUCAACUAUAUCACAGUATT against ATP13A5 | 0.241 (inactive)
72 | CCAAUACAGUGGAACCUAUTT against ATXN1 | -0.024 (inactive)
73 | CCGUAAACUUCAUAACAUUTT against DYRK1A | -1.3 (active)
74 | ACGUGUUUGCUUCCACAAATT against NEURL2 | 1.39 (active)
75 | CUACUAUUCAGAGACAACATT against GPR3 | 0 (inactive)
76 | CAAGUUCCUUAACAAGGAATT against EIF2B4 | 0 (inactive)
77 | GGAUUAUAGUGUCACCUAUTT against CPD | -0.198 (inactive)
78 | GUUUCUCAGUACUUCCAGATT against APOA2 | -0.297 (inactive)
79 | GGACAUCUGGGUGAAGUUUTT against SNRPF | -2.66 (active)
80 | GCCCGACUCUCUAAUGGAATT against PRKD3 | -0.906 (inactive)
81 | CUAAAAGACCGAACAAUAATT against HNRPUL1 | -0.047 (inactive)
82 | GGUCAGAGACCAUCCAGAATT against GFRA4 | -1.59 (active)
83 | UCAUGUGCCUGGAAAUUAATT against AIRE | 0.308 (inactive)
84 | CCACUUCAAGAAAACUUCATT against ZSCAN22 | 0.277 (inactive)
85 | GAUCUGCAUCAAUACUGAATT against FBLN5 | -0.0832 (inactive)
86 | GGAUGUUCACAACCGAAUUTT against CTNNB1 | 0.0802 (inactive)
87 | GCAGUUACCCGCAUACCAATT against CALCR | -0.404 (inactive)
88 | CGUCUAUACUUACAAGCUUTT against SF3B3 | -2.53 (active)

Row | Sequence | median seed-adjusted z-score
89 | GCCUGUAAGUUAUUAAAGATT against ARL4D | -0.523 (inactive)
90 | CUCUGAUUAUCAUGAGAUATT against SRGAP2 | 0.0323 (inactive)
91 | GGCUGAAAUUGUAACCCUATT against TPD52L3 | 0.552 (inactive)
92 | AGCUCUUAUUAGCUGCAUATT against MS4A7 | 0.0794 (inactive)
93 | GGUCUAGCCUUACACCUCATT against RAB3GAP2 | 0.0583 (inactive)
94 | CAUUGGACAGUAUUACAAATT against UBE2U | -0.0545 (inactive)
95 | ACCCAACUCUUACUCUUAATT against RNF7 | -1.18 (active)
96 | GGACCUACACUUUUCUCUUTT against FAM53B | -0.00535 (inactive)
97 | CAACGAUAUUUGGAUAUCUTT against DPP8 | -0.0209 (inactive)
98 | GAUGGAUACCUCUACCUGATT against ZNF593 | 0.215 (inactive)
99 | UGAAGACCCAGAGAUGUAATT against PTN | -0.174 (inactive)
100 | GGAACUGUUUUUACAAGCATT against MKRN1 | -0.496 (inactive)
101 | CUGACAGUGUGGAUCGAUATT against COL12A1 | 0.00422 (inactive)
102 | CUGUUAUUCUUCAUACCUATT against TAAR8 | 0.0792 (inactive)
103 | GACCCACUCUUGAAAGACATT against ZNF304 | -0.44 (inactive)
104 | GCCUAGAAGUGGAACGUGUTT against IFT57 | -1.1 (active)
105 | GGACUUCAAUAUCGCAGUATT against PLCE1 | 0.597 (inactive)
106 | CACUUACCAAGGAUACCAATT against PHC2 | 0.177 (inactive)
107 | GGGCUGUUGUAAUAGUGGATT against SFPQ | -1.15 (active)
108 | GAUUGGACCUAACAAUGGATT against NEIL3 | 0.0736 (inactive)
109 | GGACGCAGGUUUCUGUUUATT against CHRFAM7A | 0.115 (inactive)
